An excerpt weighted towards active compounds, which were near 3.8% of everything screened.
esBAF inh: Bmi1 luciferase reporter increase in mESCs, primary screen, esBAF inhibitor project, mouse ES cells, Bmi1 luciferase knock-in, single point; 24 h; 100% = twice the neutral-well signal; reporter increase, % at 12.5 µM; 350,000 compounds, 2% hits; in the data active = activation above about 40%; inconclusive = no clear call, values can overlap the other calls;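 also: a rise in the Bmi1 reporter signal indicates esBAF inhibition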
HSF-1 act: HSF-1 activators, primary screen, NIH3T3-HGL cells, MG132 stress, luminescence, single point. NIH3T3-HGL HSF-1 luciferase reporter, 8 h; 100% = twice DMSO control signal. activation, % at 9 µM. 300,000 compounds, 1.7% hits. AID 504408, 2011;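 active = mean replicate activation of at least 50% with a set share of replicates each reaching 50%; inconclusive = only one of those two conditions met; inactive = mean below 50% and too few replicates reaching it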
MITF TRPM1 HTS: activators of MITF-driven TRPM1 promoter reporter, primary screen, cell-based, SK-MEL-5, luciferase, single point; SK-MEL-5 TRPM1-promoter luciferase, 24 h; % of positive control, neutral wells = 0; 300,000 compounds, 0.75% hits; AID 588334, 2011; activation, % at 12.5 µM;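 active = mean activation of at least 80% with every replicate also reaching 80%; inconclusive = mean reaches 80% but some replicate falls short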
Wnt bcat act: Wnt/beta-catenin pathway activators, primary screen, cell-based, plate reader, single point | AID 743398, 2014 | activation, % at 9.35 µM | 300,000 compounds, 1.2% hits | Wnt/beta-catenin reporter cell assay, activator; in the data active = activation above about 30%, passing the limit was not always enough; inconclusive = no clear call, values can overlap the other calls
HSF1 inhib: HSF1 inhibitors in luciferase reporter cells, primary screen, cell-based, NIH3T3, luminescence; AID 2098, 2009; NIH3T3-HGL HSE-luciferase, MG132-induced, luminescence 8 h; stronger effect = lower value; activity change, negative = inhibition, % at 7.5 µM (by protocol); 300,000 compounds, 0.77% hits;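 active = more than half of replicate wells show activity change below -50%, luminescence cut by over half; inconclusive = some wells, but at most half, below -50%; inactive = no replicate well below -50%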;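 also: luciferase reports HSF-1 transcriptional activity via heat shock element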
Hits are given with their value; i = inactive; ? = inconclusive; nt = not tested or not shown.

SMILES | esBAF inh | HSF-1 act | MITF TRPM1 HTS | Wnt bcat act | HSF1 inhib
CC(C)(C)Nc1nc2cc([N+](=O)[O-])ccc2o1 | i | i | i | i | i
Cc1ccc(NC(=O)CCc2c(C)nn(-c3ccc(N4CCCCC4)nn3)c2C)cc1 | i | i | i | i | i
Fc1ccc(CN2CCN(C(=S)NCCc3ccccc3)CC2)c(Cl)c1 | nt | i | i | i | i
COc1ccc(NC(=O)CN(C)C(=O)c2ccc3c(c2)CC(c2ccccc2)OC3=O)cc1 (stereo not drawn) | i | nt | nt | i | nt
Cc1cccnc1NC(=O)Nc1cccc(F)c1 | 48.3 | nt | nt | i | nt
CCn1c(SCC(=O)Nc2ccc3c(c2)oc2ccccc23)nnc1-c1ccc(N)cc1 | i | i | i | i | i
O=C1c2ccccc2S(=O)(=O)N1Cc1nnc(-c2ccccc2Br)o1 | i | i | i | i | i
COc1ccc2c(c1)CCC/C2=N/OC(=O)c1ccccc1OC | nt | i | i | i | i
C[C@@H]1CCCCO[C@H](CN(C)Cc2ccccc2)[C@H](C)CN([C@H](C)CO)C(=O)c2cc(NC(=O)NC3CCCCC3)ccc2O1 | i | nt | nt | nt | nt
Cc1ccc2nc(-c3ccc(NC(=S)NCCC(C)C)cc3)sc2c1 | i | i | i | 49 | i
O=C(Nc1ccc2c(c1)OCO2)c1ccc2c(c1)OCO2 | nt | i | i | nt | i
CCOC(=O)C1(Cc2cccc(Cl)c2)CCCN(C(=O)c2cc(C)on2)C1 (stereo not drawn) | 53 | i | i | i | i
O=C(NCc1ccco1)c1cc(-c2ccc(Cl)cc2)on1 | i | i | i | i | i
c1ccc(Cn2nnc(-c3ccccc3)n2)cc1 | 44 | i | i | i | i
CCOc1ccc(C(=O)NC(Cc2ccccc2)C(=O)OC)cc1 (stereo not drawn) | 74 | i | i | nt | i
C[C@@H]1CCCCO[C@H](CN(C)C(=O)C2CCCCC2)[C@@H](C)CN([C@H](C)CO)C(=O)c2cc(NC(=O)CCCCCC(=O)Nc3ccccc3N)ccc2O1 | i | nt | nt | nt | nt
CC(C)NC(=O)Nc1ccc2c(c1)C(=O)N([C@H](C)CO)C[C@@H](C)[C@@H](CN(C)C(=O)Nc1ccc(C(F)(F)F)cc1)OCCCC[C@@H](C)O2 | i | nt | nt | nt | nt
O=C(Nc1ccc(Cl)cc1)N1C[C@H]2[C@@H](c3ccccc31)[C@H](CO)N2C(=O)C1CC1 | i | nt | nt | nt | nt
COc1cc(Cl)ccc1OCc1cc(C(=O)N(C)CCc2cnn(C)c2)no1 | 88 | i | i | i | i
Cc1cc(Br)ccc1OCc1nnc(-c2ccccc2)o1 | nt | nt | nt | i | nt
Cc1cc(=O)oc2cc(OCc3c(F)cccc3Cl)ccc12 | nt | nt | nt | 42.1 | nt
COCC(=O)N(C)C[C@H]1Oc2cc(C3=CCCCC3)ccc2S(=O)(=O)N([C@H](C)CO)C[C@H]1C | i | nt | nt | nt | nt
CNC[C@H]1Oc2c(NC(=O)NC3CCCCC3)cccc2C(=O)N([C@H](C)CO)C[C@H]1C | i | nt | nt | nt | nt
CCn1cc([N+](=O)[O-])c(C(=O)Nc2nc(-c3ccc(C)c(C)c3)c(C)s2)n1 | nt | 61.3 | i | i | i
CCOCCCn1c(SCC(=O)NCc2ccco2)nc2c(sc3ccccc32)c1=O | i | i | nt | nt | i
SMILES | esBAF inh | HSF-1 act | MITF TRPM1 HTS | Wnt bcat act | HSF1 inhib
COc1ccc(NC(=O)CCS(=O)(=O)c2ccc3c(c2)CCN3C(C)=O)cc1 | i | i | i | i | i
CO[C@@H]1CN(C)C(=O)c2ccc(NC(=O)Nc3ccc4c(c3)OCO4)cc2OC[C@@H](C)NC[C@@H]1C | 87 | nt | nt | nt | nt
N#CCC(=O)N/N=C/c1cccc(Oc2ccccc2)c1 | nt | i | i | i | i
CCCCN1C=CC(=C2C(=O)c3ccccc3C2=O)C=C1 | i | i | i | i | -82
C[C@@H]1CN([C@@H](C)CO)C(=O)c2c(c3ccccc3n2C)-c2ccccc2CO[C@H]1CN(C)C(=O)Nc1ccc2c(c1)OCO2 | 86.4 | nt | nt | nt | nt
O=C(Nc1ccccc1)c1nc2ccccc2s1 | i | 59 | i | ? | i
Cc1ccc(-c2ccc(NC(=O)C3C4C=CC(C4)C3C(=O)O)cc2)o1 (stereo not drawn) | 58.8 | i | nt | nt | i
Cc1cccc(-n2ncc3c(N(C)Cc4ccccc4)ncnc32)c1 | 53 | 61 | i | ? | i
O=C(C[C@H]1C=C[C@@H](NC(=O)C2CC2)[C@@H](CO)O1)NCc1ccccc1Cl | i | nt | nt | nt | nt
Cc1ccccc1-c1cc(-c2ccccc2O)n[nH]1 | i | i | i | 55 | i
COc1cc(/C=C/C(=O)O)cc(OC)c1 | i | i | i | nt | i
CCCc1ccc(OCc2nc(-c3ccc(NC(=O)c4cccs4)cc3)no2)cc1 | nt | 58 | 94 | i | i
CCc1cc2c(NCCC(=O)O)nc(C)nc2s1 | i | i | nt | nt | -59.9
CC(=O)Nc1ccc(NC(=O)CSc2nc3ccccc3o2)cc1 | nt | i | i | i | i
CCCN(C)C[C@H]1OCCCC[C@H](C)Oc2ccc(NC(=O)Nc3cccc4ccccc34)cc2C(=O)N([C@@H](C)CO)C[C@H]1C | i | nt | nt | nt | nt
COc1cc(O)cc(/C=C/c2ccccc2)c1 | 51 | nt | i | i | nt
COc1ccccc1CN1[C@H](CO)[C@H]2c3ccccc3N(C(=O)c3ccc(F)cc3)C[C@H]21 | i | nt | nt | nt | nt
CCN(CC)C(=O)c1ccc(COc2ccc(Cl)c(C)c2)o1 | 78 | i | nt | i | i
O=C(N/N=C\c1ccco1)Nc1cccc(Cl)c1 | nt | 69 | i | 48 | i
CC(C)OC(=O)Cn1c(=O)oc2ccccc21 | i | i | i | nt | -52
Cc1ccc(SCCC(=O)N2CCC(C)CC2)cc1 | 59.0 | 58.2 | nt | ? | i
C[C@H]1CN([C@@H](C)CO)S(=O)(=O)c2ccc(C#Cc3ccc(F)cc3)cc2O[C@@H]1CN(C)C | i | nt | nt | nt | nt
O=C1NC(c2ccccc2Br)=N/C1=C\c1ccco1 | nt | i | i | 70 | i
Cc1ccc2oc(-c3cccc(NC(=O)c4ccc(Br)o4)c3)nc2c1 | 65 | i | i | nt | i
NS(=O)(=O)c1ccc(CCNC(=O)c2ccc(C#CC3(O)CCCCC3)cc2)cc1 | nt | i | i | i | -54
SMILES | esBAF inh | HSF-1 act | MITF TRPM1 HTS | Wnt bcat act | HSF1 inhib
CC1CCCN(CCCOc2ccc(Cl)cc2Br)C1 (stereo not drawn) | nt | i | i | i | i
CCC(=O)C1CCCN(C(=O)c2ccc3nc(-c4cccc(OC)c4)oc3c2)C1 (stereo not drawn) | i | i | i | i | ?
Cc1ccc2c(CC(=O)Nc3sccc3C(N)=O)coc2c1 | nt | 84 | i | nt | i
CCOc1ccc(-c2c(=O)n(O)c3ccccc3[n+]2[O-])cc1 | ? | i | i | 56 | i
CCOC(=O)N/N=C\c1ccccc1OC/C=C/c1ccccc1 | 46 | 55 | i | 42 | i
CC(=O)n1nc(-c2ccco2)nc1SCc1ccccc1 | 55.1 | i | i | nt | i
Nc1ccc(N=Nc2ccccc2)c(N)n1 | i | i | 94 | i | i
COc1ccc(-c2cnc3c(c2)C(=O)N([C@@H](C)CO)C[C@H](C)[C@H](CN(C)C(=O)Cc2ccncc2)O3)cc1 | i | nt | nt | nt | nt
CN(CCC#N)C(=O)COC(=O)c1c2c(nc3ccccc13)/C(=C\c1ccco1)CC2 | 56 | nt | i | i | nt

Compound activity deposited in PubChem BioAssay by Broad Institute.
